Calls of active or inactive are those of the source.
Columns and labels:
[1] = test system: Plasmodium falciparum Sir2 (PF13_0152, Sir2A); assay: pfSir2 binders on small-molecule microarrays, primary screen, biochemical, small-molecule microarray, 635 nm fluorescence (AID 1098); details: small-molecule microarray binding, fluorescence 635 nm; higher = more signal;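 note: score merges spot fluorescence intensity with its signal-to-noise ratio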
[2] = small-molecule microarray binders of probe aDKK1, primary screen, biochemical, biotinylated probe, 635/667 nm fluorescence (AID 1099); details: higher = more signal;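 note: score merges 667nm spot fluorescence with signal to noise across triplicate slides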
[3] = small-molecule microarray binders of probe aCHRDL2, primary screen, biochemical, biotinylated probe, 635/667 nm fluorescence (AID 1100); details: higher = more signal
[4] = splicing luciferase reporter signal modulators, primary screen, spliceosome inhibition project, cell-based, HEK293, splice +/- reporter (AID 1101); details: luminescence, 24 h, higher = more signal, called active from +8 up or from −8 down;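 note: HEK293 cells carrying a splicing-competent luciferase reporter gene; test concentration not given here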
[5] = molecular target: Fibroblast growth factor 10 (Homo sapiens) (UniProt O15520); assay: FGF10 binders on small-molecule microarrays, primary screen, biochemical, small-molecule microarray, 635 nm fluorescence (AID 1102); details: FGF10 binding, fluorescence 635 nm, higher = more signal
[6] = test system: glycogen synthase kinase-3 (GSK3A per assay name; protocol says GSK3B); assay: GSK3 binders on small-molecule microarrays, primary screen, biochemical, small-molecule microarray, 635 nm fluorescence, GSK3A (AID 1103); details: small-molecule microarray binding, fluorescence 635 nm; higher = more signal; note: the record names both GSK3A and GSK3B
[7] = molecular target: Epidermal growth factor receptor (Homo sapiens) (UniProt P00533); assay: EGFR binders on small-molecule microarrays, primary screen, biochemical, small-molecule microarray, 635 nm fluorescence (AID 1104); details: EGFR binding, higher = more signal;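 note: score merges 667 nm emission intensity with spot signal to noise over triplicate slides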
[8] = molecular target: Follistatin-related protein 3 (Homo sapiens) (UniProt O95633); assay: FSTL3 binders on small-molecule microarrays, primary screen, biochemical, small-molecule microarray, 635 nm fluorescence (AID 1105); details: FSTL3 binding, higher = more signal;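 note: score merges emission near 667 nm and signal to noise per printed spot across three slides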
[9] = molecular target: Dickkopf-related protein 1 (Homo sapiens) (UniProt O94907); assay: DKK1 binders on small-molecule microarrays, primary screen, biochemical, small-molecule microarray, 635 nm fluorescence scan (AID 1106); details: DKK1 binding, higher = more signal;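 note: score merges emission near 667 nm with signal to noise over three replicate slides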
[10] = test system: Inhibin beta A chain (activin A); assay: INHBA (activin A) binders on microarrays, primary screen, biochemical, small-molecule microarray, 635 nm fluorescence scan (AID 1107); details: small-molecule microarray binding, higher = more signal;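 note: mouse activin A protein probed at 4.33 µg/mL on printed slides; score merges bound-protein fluorescence near 667 nm with spot signal-to-noise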
[11] = test system: Human papillomavirus type 1a protein E7 (residues 44-93); assay: HPV1a E7 fragment binders on microarrays, primary screen, biochemical, small-molecule microarray, residues 44-93, 635 nm fluorescence (AID 1108); details: small-molecule microarray binding, fluorescence 635 nm; higher = more signal;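 note: E7 fragment applied at 1 µg/mL in TBST for 1 h at 4 C; score combines spot fluorescence with its signal to noise ratio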
[12] = modulators of HCV replicon luciferase signal, primary screen, HCV replication inhibitor project, Huh7 cells, luciferase reporter (AID 1109); details: 48 h, higher = more signal;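 note: huh7 hepatoma cells harbouring a luciferase neomycin HCV replicon reporter; luciferase luminescence as measure of HCV replicon replication; test concentration not given here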
[13] = molecular target: Left-right determination factor 2 (Homo sapiens) (UniProt O00292); assay: LEFTY2 binders on small-molecule microarrays, primary screen, biochemical, small-molecule microarray, 635 nm fluorescence scan (AID 1110); details: LEFTY2 binding, higher = more signal
[14] = molecular target: Calmodulin-1 (Homo sapiens) (UniProt P0DP23); assay: CALM1 binders on microarrays, EGTA buffer, profiling panel, biochemical, small-molecule microarray, Cy5-labelled CALM1 (AID 1111); details: Cy5-CALM1 binding fluorescence, higher = more signal;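 note: labelled calmodulin applied in Tris saline Tween buffer holding calcium plus EGTA and DTT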
[15] = molecular target: Calmodulin-1 (Homo sapiens) (UniProt P0DP23); assay: calcium-bound CALM1 binders on microarrays, profiling panel, artefact control for SMM control-protein annotation, biochemical, small-molecule microarray, Cy5-labelled CALM1, plus calcium (AID 1112); details: Cy5-CALM1 binding fluorescence, higher = more signal;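 note: score merges spot fluorescence with signal to noise from triplicate slides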
[16] = small-molecule microarray binders of probe aWnt5a, primary screen, biochemical, biotinylated probe, 635/667 nm fluorescence (AID 1113); details: higher = more signal;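 note: score merges 667 nm fluorescence intensity with signal-to-noise per printed feature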
[17] = small-molecule microarray binders of probe aShh, primary screen, biochemical, biotinylated probe, 635/667 nm fluorescence (AID 1114); details: higher = more signal;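 note: probe is biotin-labelled aShh protein from a stem cell growth factor screen; measures binding of labelled protein to compounds printed on the slide; score merges feature fluorescence at 667 nm with signal-to-noise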
[18] = small-molecule microarray binders of probe aNog, primary screen, biochemical, biotinylated probe, 635/667 nm fluorescence (AID 1115); details: higher = more signal;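 note: probe is biotinylated aNog protein used at 0.15 µg/mL for 1 h at 4 C; z-score combines 667 nm fluorescence of each spot with its signal to noise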
[19] = molecular target: Torsin-1A-interacting protein 1 (Homo sapiens) (UniProt Q5JTV8); assay: LAP1 binders from COS7 cell lysate, primary screen, small-molecule microarray, 635/667 nm fluorescence (AID 1116); details: COS7-hLAP1 lysate binding, 635 nm fluorescence, higher = more signal
[20] = molecular target: Alpha-bungarotoxin (Bungarus multicinctus) (UniProt P60615); assay: alpha-bungarotoxin binders on microarray, profiling panel, artefact control for SMM control protein annotation, biochemical, small-molecule microarray, Alexa647 label, 635/667 nm fluorescence (AID 1117); details: alpha-BTX-A647 binding fluorescence, higher = more signal
Sequence of Alpha-bungarotoxin (Bungarus multicinctus) (P60615 whole entry, looked up): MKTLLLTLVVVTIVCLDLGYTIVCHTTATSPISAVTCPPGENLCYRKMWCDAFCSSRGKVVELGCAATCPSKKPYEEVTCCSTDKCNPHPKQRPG

Sequence of Epidermal growth factor receptor (Homo sapiens) (P00533 whole entry, looked up): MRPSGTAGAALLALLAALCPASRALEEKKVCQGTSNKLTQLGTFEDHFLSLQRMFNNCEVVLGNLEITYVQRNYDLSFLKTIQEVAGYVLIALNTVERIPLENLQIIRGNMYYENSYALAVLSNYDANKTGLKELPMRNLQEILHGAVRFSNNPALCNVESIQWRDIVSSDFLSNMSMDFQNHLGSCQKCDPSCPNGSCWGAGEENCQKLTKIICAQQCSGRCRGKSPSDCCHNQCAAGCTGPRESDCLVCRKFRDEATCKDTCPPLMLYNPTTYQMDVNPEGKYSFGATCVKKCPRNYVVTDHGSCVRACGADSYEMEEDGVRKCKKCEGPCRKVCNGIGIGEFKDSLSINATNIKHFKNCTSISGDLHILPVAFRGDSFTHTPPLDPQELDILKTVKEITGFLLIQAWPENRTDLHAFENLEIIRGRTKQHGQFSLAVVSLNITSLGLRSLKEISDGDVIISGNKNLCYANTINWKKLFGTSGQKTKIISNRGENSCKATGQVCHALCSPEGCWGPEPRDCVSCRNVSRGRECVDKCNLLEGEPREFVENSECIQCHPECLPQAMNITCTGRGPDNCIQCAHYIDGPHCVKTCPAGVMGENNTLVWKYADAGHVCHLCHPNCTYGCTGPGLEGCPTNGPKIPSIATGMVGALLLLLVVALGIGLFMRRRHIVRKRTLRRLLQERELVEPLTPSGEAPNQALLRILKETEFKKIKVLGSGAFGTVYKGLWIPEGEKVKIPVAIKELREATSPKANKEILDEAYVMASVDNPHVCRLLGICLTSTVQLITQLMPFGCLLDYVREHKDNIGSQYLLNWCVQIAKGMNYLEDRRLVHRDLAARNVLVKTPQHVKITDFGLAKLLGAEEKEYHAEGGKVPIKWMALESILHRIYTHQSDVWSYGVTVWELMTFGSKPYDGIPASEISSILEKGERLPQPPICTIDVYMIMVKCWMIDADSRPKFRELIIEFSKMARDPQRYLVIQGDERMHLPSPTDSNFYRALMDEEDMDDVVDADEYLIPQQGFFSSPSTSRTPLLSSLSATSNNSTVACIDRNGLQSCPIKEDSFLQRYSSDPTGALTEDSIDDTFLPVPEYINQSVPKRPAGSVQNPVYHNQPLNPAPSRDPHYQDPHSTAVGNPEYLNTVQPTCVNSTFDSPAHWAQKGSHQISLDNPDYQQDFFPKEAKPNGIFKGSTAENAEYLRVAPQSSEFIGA
Sequence of Dickkopf-related protein 1 (Homo sapiens) (O94907 whole entry, looked up): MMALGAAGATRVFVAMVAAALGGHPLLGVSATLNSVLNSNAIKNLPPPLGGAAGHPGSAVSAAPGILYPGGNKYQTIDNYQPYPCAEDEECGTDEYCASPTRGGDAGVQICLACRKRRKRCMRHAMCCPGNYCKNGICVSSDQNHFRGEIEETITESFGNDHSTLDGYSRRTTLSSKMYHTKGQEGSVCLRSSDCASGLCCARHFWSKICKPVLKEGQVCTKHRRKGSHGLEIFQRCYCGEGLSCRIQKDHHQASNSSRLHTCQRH
Sequence of Left-right determination factor 2 (Homo sapiens) (O00292 whole entry, looked up): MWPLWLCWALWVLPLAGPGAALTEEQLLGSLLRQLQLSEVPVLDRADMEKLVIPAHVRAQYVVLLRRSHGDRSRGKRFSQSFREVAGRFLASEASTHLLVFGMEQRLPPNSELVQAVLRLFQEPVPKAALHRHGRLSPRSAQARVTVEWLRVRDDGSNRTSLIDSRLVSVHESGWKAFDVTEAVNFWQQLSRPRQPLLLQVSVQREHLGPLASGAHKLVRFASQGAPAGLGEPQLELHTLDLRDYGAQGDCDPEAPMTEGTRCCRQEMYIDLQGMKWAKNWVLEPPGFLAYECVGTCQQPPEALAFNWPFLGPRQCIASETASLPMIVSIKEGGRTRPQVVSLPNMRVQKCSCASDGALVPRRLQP
Sequence of Torsin-1A-interacting protein 1 (Homo sapiens) (Q5JTV8 whole entry, looked up): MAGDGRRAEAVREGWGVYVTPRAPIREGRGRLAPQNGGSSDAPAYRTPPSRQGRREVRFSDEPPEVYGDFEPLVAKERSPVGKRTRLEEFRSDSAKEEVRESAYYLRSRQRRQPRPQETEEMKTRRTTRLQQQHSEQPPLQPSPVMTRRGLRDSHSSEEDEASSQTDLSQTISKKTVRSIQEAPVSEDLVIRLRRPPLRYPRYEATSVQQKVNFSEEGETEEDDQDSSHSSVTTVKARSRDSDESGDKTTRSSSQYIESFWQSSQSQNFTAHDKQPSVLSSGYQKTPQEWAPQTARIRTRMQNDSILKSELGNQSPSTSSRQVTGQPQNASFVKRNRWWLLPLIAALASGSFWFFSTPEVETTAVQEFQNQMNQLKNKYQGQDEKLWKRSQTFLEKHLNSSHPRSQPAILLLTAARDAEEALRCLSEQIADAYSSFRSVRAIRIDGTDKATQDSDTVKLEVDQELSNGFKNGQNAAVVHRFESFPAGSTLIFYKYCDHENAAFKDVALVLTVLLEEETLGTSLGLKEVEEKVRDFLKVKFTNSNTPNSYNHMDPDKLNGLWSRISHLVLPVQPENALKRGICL
Sequence of Fibroblast growth factor 10 (Homo sapiens) (O15520 whole entry, looked up): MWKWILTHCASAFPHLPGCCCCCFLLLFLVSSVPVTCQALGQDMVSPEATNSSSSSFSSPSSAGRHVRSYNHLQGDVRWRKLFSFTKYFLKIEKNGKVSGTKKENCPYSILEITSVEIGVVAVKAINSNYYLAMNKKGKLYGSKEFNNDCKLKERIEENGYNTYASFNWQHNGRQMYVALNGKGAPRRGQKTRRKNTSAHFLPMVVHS
Sequence of Follistatin-related protein 3 (Homo sapiens) (O95633 whole entry, looked up): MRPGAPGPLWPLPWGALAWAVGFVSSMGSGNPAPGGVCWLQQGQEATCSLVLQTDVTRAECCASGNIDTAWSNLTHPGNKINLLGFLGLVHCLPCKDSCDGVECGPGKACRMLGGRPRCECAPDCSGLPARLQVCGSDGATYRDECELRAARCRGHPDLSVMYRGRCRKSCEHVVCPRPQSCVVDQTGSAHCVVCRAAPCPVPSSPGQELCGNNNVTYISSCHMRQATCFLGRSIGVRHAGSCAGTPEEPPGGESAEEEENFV

Row | Compound | composite z-score [1] | composite z-score [2] | composite z-score [3] | z-score [4] | composite z-score [5] | composite z-score [6] | composite z-score [7] | composite z-score [8] | composite z-score [9] | composite z-score [10] | composite z-score [11] | z-score [12] | composite z-score [13] | composite z-score [14] | composite z-score [15] | composite z-score [16] | composite z-score [17] | composite z-score [18] | composite z-score [19] | composite z-score [20]
1 | CC(=O)OC[C@H]1O[C@H](C#CCCCc2ccccc2)C=C[C@@H]1OC(C)=O | 0.829 | -0.194 | -0.33 | 0.492 (inactive) | 0.687 | -0.0427 | 0.0559 | 0.556 | 0.3 | 1.03 | 0.108 | -2.99 | 0.615 | -0.826 | -0.794 | -0.118 | -0.0474 | -0.493 | 0.298 | 0.155
2 | CCOC(=O)[C@H](Cc1ccccc1)NC(=O)CCC1CC(OC(=O)NCc2ccc3c(c2)OCO3)CC2(CCCC(COC(=O)NCC(c3ccccc3)c3ccccc3)O2)O1 (stereo not given in full) | 1.06 | -0.0362 | -0.481 | -1.45 (inactive) | 0.525 | 1.23 | 0.251 | 0.929 | 0.377 | -0.0374 | 1.39 | 0.529 | 0.45 | -0.198 | -0.0205 | -0.175 | 0.0723 | -0.233 | 0.313 | 0.363
3 | CO[C@H]1COC(=O)CC=C[C@H](C)[C@@H](NS(=O)(=O)c2ccc(C)cc2)COC(=O)CC=C[C@@H]1C | 0.219 | -0.257 | -0.674 | -2.06 (inactive) | 0.582 | 0.528 | 0.853 | 0.579 | 0.761 | 0.257 | 0.0839 | -1.72 | 0.694 | -0.46 | -0.521 | -0.0738 | -0.13 | 0.0613 | 0.37 | -0.153
4 | COc1ccc(-c2nc3c(c4c2C[C@H](C)OC4)CN(CCC(C)C)CC3)cc1 | 0.785 | -0.0348 | -0.514 | 0.386 (inactive) | 1.02 | 1.08 | 0.472 | 1 | 0.388 | -0.296 | 1.35 | -0.257 | 0.6 | 0.518 | 0.038 | -0.0239 | 0.123 | -0.131 | 0.269 | 0.615
5 | COC(=O)[C@@H]1CC[C@H](C)[C@@H](c2ccc(C)cc2)N1C(=O)c1ccc(C=NOC[C@@H](O)COCc2ccco2)cc1 | -0.525 | -0.456 | 0.675 | -0.0402 (inactive) | -1.43 | -1.79 | -1.3 | -2.16 | -0.5 | 1.87 | -1.6 | -2.42 | 0.283 | -1.22 | -1.22 | -0.21 | -0.2 | -0.788 | -1.63 | -1.25
6 | O=C1CCCC=C1C(O)CCOCc1ccccc1 (stereo not given) | 0.265 | -0.229 | -0.513 | 0.322 (inactive) | 0.154 | -0.391 | 0.255 | -0.0207 | 0.428 | 0.13 | -0.649 | 0.939 | 0.408 | -0.314 | -0.605 | -0.0735 | -0.209 | -0.0236 | 0.266 | 0.129
7 | CC(C)C[C@@H]1NC(=O)[C@H]2C[C@@H](C(=O)O)[C@@H](c3ccc(O)cc3)N2C1=O | 1.08 | 0.717 | 0.171 | -0.0559 (inactive) | 0.0112 | 0.141 | -0.284 | 0.0204 | 0.63 | 1.05 | 0.635 | 3.51 | 0.0945 | -0.187 | 0.131 | -0.0704 | 0.0611 | -0.144 | 0.588 | 2.19
8 | CCc1cc2c(nc1CC)CCN(CCC(C)=NO[C@@H](C)c1cc(-c3c(C)cc(C)cc3C)no1)C2 | 0.856 | -0.227 | -0.286 | -0.596 (inactive) | -0.328 | -0.562 | -0.408 | -0.473 | -0.107 | 0.711 | 0.0525 | -1.87 | -0.368 | 0.0642 | -0.363 | -0.195 | -0.0709 | 0.0014 | 0.0675 | 0.297
9 | C=COC[C@H]1CN2[C@@H](CC[C@@H](C)[C@@H]2c2ccc(Br)cc2)C(=O)O1 | 0.729 | -0.41 | -0.601 | -1.09 (inactive) | 0.273 | 0.665 | 0.498 | 0.694 | 0.928 | 0.611 | 0.864 | 0.924 | 0.792 | 0.537 | -0.092 | -0.176 | -0.304 | -0.0286 | -0.415 | 0.166
10 | CCOC(=O)[C@H](CC(C)C)NC(=O)CCC1CC(OC(=O)NCc2cccc3ccccc23)CC2(CCCC(COC(=O)NCCc3ccccc3OC)O2)O1 (stereo not given in full) | 0.766 | -0.141 | -0.39 | -0.139 (inactive) | 1 | 1.03 | 0.387 | 0.866 | 0.555 | 0.182 | 1.38 | -1.24 | 0.488 | 1.3 | 0.371 | -0.124 | -0.214 | -0.335 | 0.607 | 0.588
11 | O=C1O[C@@H](c2ccccc2)[C@@H](c2ccccc2)N2[C@@H](c3ccc(O)cc3)[C@]3(C(=O)Nc4ccccc43)[C@@H](C(=O)O)[C@H]12 | 1.1 | 0.74 | 0.91 | 0.451 (inactive) | -0.0962 | 0.536 | -0.111 | -0.0238 | -0.465 | 0.385 | 1.02 | -0.996 | -0.6 | 0.64 | 0.212 | -0.174 | -0.793 | 0.0156 | 0.98 | -0.0356

Reference: PubChem BioAssay
